The values that follow come from PubChem BioAssay (Tox21).

Records with an inconclusive call do not appear. Where a structure was tested more than once in an assay, its records may differ in their call. Calls of active or inactive are those of the source. Calls come from the whole dose curve.

For assay [1], the target named is Acetylcholinesterase (Homo sapiens) (UniProt P22303). Briefly: Acetylcholinesterase (AChE) small molecule antagonists: colormetric cell-based qHTS assay (AID 1347395). Note: nearly all actives have a fitted effect of over 30% in size. In outline: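 SH-SY5Y cells; cpd 30 min 37 C; + DTNB/acetylthiocholine, 90 min 37 C; colorimetric thiocholine read; qHTS.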
Sequence of Acetylcholinesterase (Homo sapiens) (P22303 whole entry, looked up): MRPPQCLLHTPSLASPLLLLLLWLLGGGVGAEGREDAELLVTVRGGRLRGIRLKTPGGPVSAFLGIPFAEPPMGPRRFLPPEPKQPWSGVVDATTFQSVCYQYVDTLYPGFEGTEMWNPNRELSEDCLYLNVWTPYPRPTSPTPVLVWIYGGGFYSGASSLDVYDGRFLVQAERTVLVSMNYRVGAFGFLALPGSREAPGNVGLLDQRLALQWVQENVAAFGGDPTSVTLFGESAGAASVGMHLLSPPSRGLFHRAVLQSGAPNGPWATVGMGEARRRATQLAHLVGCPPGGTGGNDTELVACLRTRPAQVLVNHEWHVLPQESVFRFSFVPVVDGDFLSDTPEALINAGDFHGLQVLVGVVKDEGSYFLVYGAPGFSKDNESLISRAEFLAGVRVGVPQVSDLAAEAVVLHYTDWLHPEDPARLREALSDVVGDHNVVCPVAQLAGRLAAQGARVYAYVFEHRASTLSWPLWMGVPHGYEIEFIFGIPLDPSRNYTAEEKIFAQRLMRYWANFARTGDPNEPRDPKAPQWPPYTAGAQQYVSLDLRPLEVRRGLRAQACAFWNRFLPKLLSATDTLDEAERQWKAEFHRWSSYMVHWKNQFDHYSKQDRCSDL
Background: Quantitative high-throughput screening tests each substance at several concentrations.

The target is the same in assay [2]. Briefly: Acetylcholinesterase (AChE) small molecule antagonists: enzyme-based qHTS assay (AID 1347397). Note: nearly all actives have a fitted effect of over 55% in size. Note: potency is the fitted concentration of half-maximal effect. The note with it: Potency: AChE enzyme activity inhibition; outcome: AChE enzyme activity inhibition. In outline:
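Colorimetric DTNB readout of acetylthiocholine hydrolysis, 10 min at room temperature, after 30 min room-temperature exposure of 50 mU/mL recombinant human enzyme to compound; DMSO vehicle control.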

Assay [3] has the same target. Description: Acetylcholinesterase (AChE) small molecule antagonists: fluorescence cell-based qHTS assay (AID 1347398). Note: nearly all actives have a fitted effect of over 50% in size. Note: potency is the fitted concentration of half-maximal effect. The settings on record: Potency: AChE activity; outcome: AChE activity. The gist of the method: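 Cellular AChE activity read as thiocholine from acetylthiocholine hydrolysis, detected by Thiolite Green fluorescence at 490/520 nm after 40 min at room temperature. Compounds were pre-incubated 30 min at 37 C on adherent SH-SY5Y cells.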

Assay [4] shares this target. Briefly: Acetylcholinesterase (AChE) small molecule antagonists: enzyme-based qHTS assay with human liver microsomes (AID 1347399). Note: nearly all actives have a fitted effect of over 60% in size. Note: potency is the fitted concentration of half-maximal effect. The settings on record: Potency: qHTS inhibition; outcome: qHTS inhibition. In outline:
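Recombinant human AChE (50 mU/mL in the enzyme mix) and human liver microsomes (0.25 mg/mL final) were preincubated with compound and NADPH (0.25 mg/mL final) for 30 min at 37 C. Acetylthiocholine/DTNB was then added; thiocholine was read colorimetrically after 10 min at room temperature.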
% is set by controls: 0 for no effect and ±100 for the full control effect.

For `O=C1CCCCCCCCCCOCCCCO1`, the Potency result in assay [1], in assay [2], in assay [3] and in assay [4] was “inactive” each time.
Regarding `N#Cc1ccc(C(=O)O)cc1`, the Potency entry in assay [1], in assay [2], in assay [3] and in assay [4] was “inactive” throughout.
Take `[Na+]`: the Potency entry in assay [1], in assay [2], in assay [3] and in assay [4] was “inactive” in each case.
Consider `ClCCCl`, for which the Potency entry in assay [1], in assay [2], in assay [3] and in assay [4] was “inactive” throughout.
Take `c1ccc2ccccc2c1`: the Potency entry in assay [1], in assay [2], in assay [3] and in assay [4] was “inactive” in each case.
As to `Cc1ccc(C)c(OCCCC(C)(C)C(=O)O)c1`, the Potency result in assay [1], in assay [2], in assay [3] and in assay [4] was “inactive” throughout.
As for `Cc1ccc2c(c1)C(=O)OC2=O`, the Potency entry in assay [1], in assay [2], in assay [3] and in assay [4] was “inactive” in each case.
Regarding `O=C(O)CCCCCCCCCCCC(=O)O`, the Potency entry in assay [1], in assay [2], in assay [3] and in assay [4] was “inactive” each time.
With `OCCN(CCO)CCN(CCO)CCO`, the Potency entry in assay [1], in assay [2], in assay [3] and in assay [4] was “inactive” throughout.
As for `NC(N)=NCCN1CCCCCCC1`, in assay [1], the activity, negative = inhibition is 6.69% [at 0.435 µM] (inactive). Also, the activity change, negative = inhibition in assay [2] is 0% [at 0.435 µM] (inactive); in assay [3] it was 3.67% [at 0.439 µM] (inactive); in assay [4] it was -0.084% [at 0.435 µM] (inactive).
As to `OC1OCCOC1O` (stereo not given), the Potency entry in assay [1], in assay [2], in assay [3] and in assay [4] was “inactive” in each case.
With `Oc1ccc(Oc2ccccc2)cc1`, the Potency entry in assay [1], in assay [2], in assay [3] and in assay [4] was “inactive” in each case.
Consider `NS(=O)(=O)c1cc2c(cc1Cl)CN(C1CCCCC1)C2=O`, for which the Potency result in assay [1], in assay [2], in assay [3] and in assay [4] was “inactive” in each case.
As to `COC(=O)CCCCC(=O)OC`, the Potency result in assay [1], in assay [2], in assay [3] and in assay [4] was “inactive” each time.
On to `O=C(O)c1ccc(S(=O)(=O)N(Cl)Cl)cc1`, for which the Potency result in assay [1], in assay [2], in assay [3] and in assay [4] was “inactive” throughout.
With `Cc1scc2c1N(C(=O)CN1CCN(C)CC1)c1ccccc1NC2=O`, the Potency result in assay [1], in assay [2], in assay [3] and in assay [4] was “inactive” throughout.
Regarding `CC(C)(C)c1cccc(O)c1`, the Potency result in assay [1], in assay [2], in assay [3] and in assay [4] was “inactive” in each case.
As to `O=C(O)CCS`, the Potency entry in assay [1], in assay [2], in assay [3] and in assay [4] was “inactive” in each case.
Turning to `NCCCC[C@H](N[C@@H](CCc1ccccc1)C(=O)O)C(=O)N1CCC[C@H]1C(=O)O`, the Potency entry in assay [1], in assay [2], in assay [3] and in assay [4] was “inactive” in each case.
Turning to `Cc1c(C2(c3cc(Br)c(O)c(Br)c3C)OS(=O)(=O)c3ccccc32)cc(Br)c(O)c1Br`, the Potency result in assay [1], in assay [2], in assay [3] and in assay [4] was “inactive” throughout.
Take `O=C1c2ccccc2Cc2ccccc21`: the Potency result in assay [1], in assay [2], in assay [3] and in assay [4] was “inactive” each time.
For `CCOc1nc(F)cc2nc(S(=O)(=O)Nc3c(Cl)cccc3C(=O)OC)nn12`, the Potency entry in assay [1], in assay [2], in assay [3] and in assay [4] was “inactive” each time.
For the compound `COC(=O)c1ccccc1`, the Potency result in assay [1], in assay [2], in assay [3] and in assay [4] was “inactive” throughout.
On to `CCN(CC)CCN`, for which the Potency entry in assay [1], in assay [2], in assay [3] and in assay [4] was “inactive” in each case.
`C/C(=N\O)[C@@H](C)NCC(C)(C)CN[C@H](C)/C(C)=N/O`: the Potency entry in assay [1], in assay [2], in assay [3] and in assay [4] was “inactive” each time.
`C[Si](C)(C)N[Si](C)(C)C`: in assay [1], the Potency result is “inactive”. Besides, the Potency in assay [2] was 3.96 µM (active) and inactive; in assay [3] it was 1.98 µM (active) and inactive; in assay [4], 19.8 µM (active) and inactive.
Consider `O=C(O)c1cc(C(=O)O)cc(C(=O)O)c1`, for which the Potency entry in assay [1], in assay [2], in assay [3] and in assay [4] was “inactive” in each case.
Regarding `FC(F)(F)c1ccccc1`, the Potency entry in assay [1], in assay [2], in assay [3] and in assay [4] was “inactive” throughout.
For the compound `C[C@@H](O)[C@H]1C(=O)N2C(C(=O)O)=C(S[C@@H]3CN[C@H](C(=O)N(C)C)C3)[C@H](C)[C@H]12`, the Potency result in assay [1], in assay [2], in assay [3] and in assay [4] was “inactive” in each case.
For `O=C(OCC1CCC2OC2C1)C1CCC2OC2C1` (stereo not given), the Potency entry in assay [1], in assay [2], in assay [3] and in assay [4] was “inactive” throughout.
In the case of `CSc1nnc(C(C)(C)C)c(=O)[nH]1`, the Potency result in assay [1], in assay [2], in assay [3] and in assay [4] was “inactive” each time.
`CC1(C)COCN1`: the Potency result in assay [1], in assay [2], in assay [3] and in assay [4] was “inactive” throughout.
As to `Cc1cn([C@H]2C[C@H](F)[C@@H](CO)O2)c(=O)[nH]c1=O`, the Potency result in assay [1], in assay [2], in assay [3] and in assay [4] was “inactive” throughout.
Regarding `CC(CN)CCCN` (stereo not given), the Potency result in assay [1], in assay [2], in assay [3] and in assay [4] was “inactive” throughout.
For the compound `OC[C@@H](O)[C@H](O)[C@H](O)[C@@H](O)CO`, the Potency entry in assay [1], in assay [2], in assay [3] and in assay [4] was “inactive” throughout.
On to `O=c1[nH]cnc2c1ncn2[C@H]1CC[C@@H](CO)O1`, for which the Potency result in assay [1], in assay [2], in assay [3] and in assay [4] was “inactive” throughout.
With `FC(F)(F)c1ccc(Cl)c(Cl)c1`, the Potency result in assay [1], in assay [2], in assay [3] and in assay [4] was “inactive” throughout.
Take `OC1CCCc2ccccc21` (stereo not given): the Potency result in assay [1], in assay [2], in assay [3] and in assay [4] was “inactive” in each case.
As to `O=C(O)COc1nn(Cc2ccccc2)c2ccccc12`, the Potency entry in assay [1], in assay [2], in assay [3] and in assay [4] was “inactive” in each case.
As for `CC(C)(O)CCC(C)(C)O`, the Potency entry in assay [1], in assay [2], in assay [3] and in assay [4] was “inactive” in each case.
As to `COC(=O)c1ccc2cc(C(=O)OC)ccc2c1`, the activity, negative = inhibition in assay [1] is 3.17% [at 23.6 µM] (inactive). In addition, the figures for the activity change, negative = inhibition in assay [2], in assay [3] and in assay [4] were -0.273% [at 23.6 µM] (inactive), -7.2% [at 23.8 µM] (inactive) and -4.52% [at 23.6 µM] (inactive), respectively.
In the case of `C=COC(=O)C(C)(CC)CCC(C)C` (stereo not given), the Potency entry in assay [1], in assay [2], in assay [3] and in assay [4] was “inactive” each time.
On to `O=C1CCC(=O)O1`, for which the Potency entry in assay [1], in assay [2], in assay [3] and in assay [4] was “inactive” throughout.
Take `CCCC(CCC)(C(=O)OCC)C(=O)OCC`: the Potency result in assay [1], in assay [2], in assay [3] and in assay [4] was “inactive” throughout.
In the case of `CCc1ccccc1CC`, the Potency result in assay [1], in assay [2], in assay [3] and in assay [4] was “inactive” in each case.
As to `CC(=O)OCCCc1ccccc1`, the Potency entry in assay [1], in assay [2], in assay [3] and in assay [4] was “inactive” each time.
In the case of `CCCCCCCCCCCCCCCC(=O)OC[C@H](O)[C@H]1OC(=O)C(O)=C1O`, the Potency entry in assay [1], in assay [2], in assay [3] and in assay [4] was “inactive” each time.
As to `ClCCl`, the Potency entry in assay [1], in assay [2], in assay [3] and in assay [4] was “inactive” throughout.
For the compound `Cc1c(NC(=O)c2cccnc2)c(=O)n(-c2ccccc2)n1C`, the Potency result in assay [1], in assay [2], in assay [3] and in assay [4] was “inactive” in each case.
`Oc1cccc2[nH]ccc12`: the Potency entry in assay [1], in assay [2], in assay [3] and in assay [4] was “inactive” in each case.
`O=[N+]([O-])c1ccc(/C=C/c2ccc([N+](=O)[O-])cc2S(=O)(=O)O)c(S(=O)(=O)O)c1`: the Potency entry in assay [1], in assay [2], in assay [3] and in assay [4] was “inactive” in each case.
For the compound `C[Si](NC1CCCCC1)(NC1CCCCC1)NC1CCCCC1`, the Potency entry in assay [1], in assay [2], in assay [3] and in assay [4] was “inactive” in each case.
For `Cc1ncc(CO)c(CN)c1O`, the Potency entry in assay [1], in assay [2], in assay [3] and in assay [4] was “inactive” in each case.
Consider `Cc1[nH]c(C)c(Cl)c(=O)c1Cl`, for which the activity, negative = inhibition in assay [1] is 1.65% [at 23.6 µM] (inactive). In addition, the activity change, negative = inhibition was -0.693% [at 23.6 µM] (inactive) in assay [2], -0.55% [at 23.8 µM] (inactive) in assay [3] and -0.336% [at 23.6 µM] (inactive) in assay [4].
With `Cc1c(Cl)cccc1[N+](=O)[O-]`, the Potency entry in assay [1], in assay [2], in assay [3] and in assay [4] was “inactive” each time.
As for `[Cl][Bi]([Cl])([c]1ccccc1)([c]1ccccc1)[c]1ccccc1`, the Potency result in assay [1], in assay [2], in assay [3] and in assay [4] was “inactive” in each case.
Regarding `C/C=C/c1ccc(O)c(OC)c1`, the Potency result in assay [1], in assay [2], in assay [3] and in assay [4] was “inactive” each time.
Turning to `O=C(OCCCCCCOC(=O)c1ccccc1)c1ccccc1`, the Potency result in assay [1], in assay [2], in assay [3] and in assay [4] was “inactive” each time.
Consider `CC1=NN(c2ccccc2)C(=O)C1`, for which the Potency entry in assay [1] and in assay [4] was “inactive” in each case. Also, the Potency in assay [2] was 35.8 µM (active) and inactive; in assay [3], 5.06 µM (active) and inactive.
As to `O=C1OC2(c3ccccc31)c1ccc(O)c(Br)c1Oc1c2ccc(O)c1Br`, the Potency result in assay [1], in assay [2], in assay [3] and in assay [4] was “inactive” each time.
